Laboratory results reported in PubChem BioAssay.
Results filed as inconclusive are left out. Active and inactive are the calls of the source. Cut-off read from the data, not from the text of the source, unless noted: active = inhibition above about 30%; inactive = the rest.

Assays:
[1] = Her2 expression decrease, cell viability multiplex – SKBR3 breast tumor cells, AlphaScreen, ATP viability, primary screen (AID 461;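 active = Her2 level under about 52% in both replicate screens, with viability over 70% of control, limit read from the data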;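 for Her2 level: lower value means less Her2 protein in the cells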;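 for viability: percent of carrier control wells set as 100% viability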); conditions: SKBR3 Her2 protein level, 18-24 h, measured here: SKBR3 viability, ATP luminescence, at 10 µM
[2] = molecular target: Receptor tyrosine-protein kinase erbB-2 (Homo sapiens) (UniProt P04626); test: as above; conditions: 18-24 h, at 10 µM, stronger effect = lower value
Receptor tyrosine-protein kinase erbB-2 (Homo sapiens), sequence (P04626 whole entry, looked up): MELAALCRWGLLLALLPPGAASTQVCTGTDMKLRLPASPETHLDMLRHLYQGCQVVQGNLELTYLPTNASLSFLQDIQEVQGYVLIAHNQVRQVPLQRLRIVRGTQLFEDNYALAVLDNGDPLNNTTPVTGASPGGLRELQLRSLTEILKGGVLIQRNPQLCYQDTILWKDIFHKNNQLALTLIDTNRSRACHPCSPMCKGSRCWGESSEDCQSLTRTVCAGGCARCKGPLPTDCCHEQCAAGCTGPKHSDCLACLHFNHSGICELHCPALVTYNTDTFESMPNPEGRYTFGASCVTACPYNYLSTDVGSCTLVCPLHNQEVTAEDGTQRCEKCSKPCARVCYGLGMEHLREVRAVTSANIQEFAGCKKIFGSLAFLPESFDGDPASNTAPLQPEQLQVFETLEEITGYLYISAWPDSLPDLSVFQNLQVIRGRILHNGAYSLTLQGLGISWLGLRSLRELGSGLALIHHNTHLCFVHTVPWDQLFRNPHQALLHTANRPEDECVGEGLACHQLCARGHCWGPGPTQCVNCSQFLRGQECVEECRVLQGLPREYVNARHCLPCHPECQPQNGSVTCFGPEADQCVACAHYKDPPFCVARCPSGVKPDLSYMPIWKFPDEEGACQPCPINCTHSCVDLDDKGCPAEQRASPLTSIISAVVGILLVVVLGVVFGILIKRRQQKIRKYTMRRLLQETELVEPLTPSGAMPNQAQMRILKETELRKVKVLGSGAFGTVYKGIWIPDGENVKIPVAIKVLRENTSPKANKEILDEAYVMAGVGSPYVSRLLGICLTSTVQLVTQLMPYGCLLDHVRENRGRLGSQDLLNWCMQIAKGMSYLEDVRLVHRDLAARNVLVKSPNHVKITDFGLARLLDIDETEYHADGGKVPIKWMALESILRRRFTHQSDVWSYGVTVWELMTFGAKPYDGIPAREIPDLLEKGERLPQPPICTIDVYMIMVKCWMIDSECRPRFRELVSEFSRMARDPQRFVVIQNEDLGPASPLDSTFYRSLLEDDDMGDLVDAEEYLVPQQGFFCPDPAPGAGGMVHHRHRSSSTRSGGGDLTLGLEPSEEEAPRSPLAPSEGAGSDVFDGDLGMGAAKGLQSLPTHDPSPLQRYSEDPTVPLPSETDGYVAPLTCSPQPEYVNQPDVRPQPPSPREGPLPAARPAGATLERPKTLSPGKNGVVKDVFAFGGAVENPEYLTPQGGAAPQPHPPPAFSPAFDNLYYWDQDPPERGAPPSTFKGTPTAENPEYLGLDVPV

[3] = reduced viability of SK-BR-3 breast cancer cells – cell-based, 24 h, human, pilot screen (AID 572;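 active = viability at or below 10% of carrier control in both of two separate runs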;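 note: compound exposure lasted between 18 and 24 h rather than exactly 24 h; 100% = carrier-treated control wells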); conditions: SK-BR-3 viability, CellTiter-Glo luminescence, at 10 µM, stronger effect = lower value
[4] = HUVEC growth inhibition – cell-based, human, primary screen (AID 575;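 active = viability at or below 30% in both replicate assays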;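 note: 100% = median of untreated cell wells with 0.1% DMSO on each plate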); conditions: HUVEC proliferation, CellTiter-Glo luminescence, 72 h; at 10 µM; stronger effect = lower value
[5] = H69AR cell proliferation blockers – human, duplicate replicates, primary screen (AID 580;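 active = viability at or under a set limit in both replicates, limit being median viability minus 3 SD, cut at about 48% in these data, passing the limit was not always enough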;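 note: 100% = mean luminescence of untreated wells and 0% = no signal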); conditions: H69AR lung tumor cells viability, ATP luminescence, 72 h; at 10 µM; stronger effect = lower value
[6] = MRP1 drug-resistance reversers in H69AR cells – cell-based, doxorubicin co-treatment, pilot screen (AID 601;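 active = viability loss from added drug above about 55%, and viability with drug at most 40%, in both replicates, limit read from the data, passing the limit was not always enough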); conditions: CellTiter-Glo, 72 h, at 10 µM; for differential viability (reversal): stronger effect = higher value
[7] = yeast transport mutant growth inhibition pilot in 384-well plates, post-Golgi transport modulator project (AID 636; in the data active = inhibition above about 31%); conditions: absorbance 615 nm, about 18 h, stronger effect = higher value
[8] = growth suppression of yeast trafficking mutant, preliminary HTS, modulators of trafficking downstream of Golgi apparatus project, 1536-format plate, OD 615 nm (AID 637); conditions: yeast transport mutant growth, absorbance 615 nm, 18 h; stronger effect = higher value
[9] = S. cerevisiae growth inhibition in permissive medium (OD615), pilot counter-assay for S. cerevisiae lifespan shortening project, permissive growth control (AID 705;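 active = growth inhibition above 25% in both replicates, a cutoff set 3 SD above the mean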); conditions: OD615, 24 h, at 10 µM, stronger effect = higher value
[10] = S. cerevisiae growth inhibition in restrictive medium, OD615, pilot screen, restrictive growth control, yeast lifespan reduction project (AID 706;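 active = growth inhibition above a set limit, 3 SD over mean compound inhibition, in both replicates, cut at about 43% in these data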;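 note: modified DeaD lifespan yeast strain shifted to restrictive glucose medium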); conditions: OD615, 48 h, at 10 µM, stronger effect = higher value
[11] = doxorubicin toxicity protection in MRP-1 cells – H69AR cells, CellTiter-Glo, duplicate, MRP-1 activator project, pilot screen (AID 807;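 active = viability increase at or above a cutoff of the median across tested compounds plus 3 SD, cut at about 8.5% in these data, passing the limit was not always enough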;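 note: compound pretreatment 18-22 h then 72 h combined with doxorubicin; 0% = doxorubicin alone and 100% = vehicle without doxorubicin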); conditions: H69AR viability with doxorubicin, CellTiter-Glo luminescence; at 10 µM; stronger effect = higher value
[12] = viability of HCT116 without oncogenic beta-catenin – human colon tumor cells, pilot screen (AID 823;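 active = cell viability at or below a set limit in both duplicate runs, the limit being the all-compound median minus 4 SD, cut at about 23% in these data, passing the limit was not always enough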;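 note: 0% = wells killed by 20 µM Hyamine and 100% = untreated DMSO cell wells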); conditions: HCT116 beta-catenin knockout viability, CellTiter-Glo, 60 h; at 10 µM; stronger effect = lower value
[13] = viability of PTEN-null HCT116 cells – cell-based, HCT116 clonal line, CellTiter-Glo, pilot screen (AID 824;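 active = viability at or below 27.92% in each of two runs, the all-compound median minus 4 SD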;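 note: 0% = 20 µM Hyamine control and 100% = vehicle cell control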); conditions: HCT116 PTEN-deleted viability, 60 h, at 10 µM, stronger effect = lower value
[14] = RAM pathway blockade in budding yeast – dse1pr::URA3 reporter, 5-FOA selection, pilot screen (AID 869;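 active = inhibition over a set limit, the all-compound mean plus 3 SD, in both replicate runs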;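 note: 0% = DMSO wells with no growth and 100% = 10 µM 1-NA-PP1 with full growth; RAM network block rescues cells from 5-FOA so hits raise OD615 growth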); conditions: S. cerevisiae dse1pr::URA3 5-FOA growth, OD615, 2 d; at 10 µM; stronger effect = higher value; strain carries analog-sensitive mutant Cbk1 kinase
[15] = RAM signaling pathway blockade in yeast – S. cerevisiae, Pdr1DBD-CYC8 efflux-inhibited sensitized strain, primary screen (AID 1298;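 active = RAM network inhibition above 8.4% in each of two replicates, 3 SD over the compound average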;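 note: 0% = DMSO untreated cells without growth and 100% = 10 µM 1-NA-PP1 full growth; higher means more yeast growth rescued from 5-FOA killing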); conditions: S. cerevisiae cbk1-as DSE1-URA3 strain, 5-FOA growth OD615, 2 d; at 50 µM; stronger effect = higher value
[16] = H69AR cells + 2 uM doxorubicin, measured here: viability with 2 uM doxorubicin, stronger effect = lower value
[17] = H69AR cells, compound alone cytotoxicity

O=C(NC1CCN(Cc2ccccc2)CC1)C1CCN(S(=O)(=O)c2cccc3cccnc23)CC1
inactive: Her2 level [2] 97.5% | viability [3] 96.5% | viability [4] 86.9% | viability [5] 102% | differential viability (reversal) ([6]; H69AR cells + 2 uM doxorubicin) 1.09% | inhibition [7] -0.13% | inhibition [8] -2.62% | growth inhibition [9] 5.75% | growth inhibition [10] 1.73% | viability increase [11] 1.84% | viability [12] 88.3% | viability [13] 96% | inhibition [14] -0.18% | RAM network inhibition [15] 1.59%
96.5%: viability [1]
101%: viability [6, 16]
102%: viability [6, 17]

Cn1c(C(=O)NCCCN2CCN(c3ccc(F)cc3)CC2)cc2c(=O)n(C)c3ccccc3c21
inactive: Her2 level [2] 90% | viability [3] 81% | viability [4] 65.7% | viability [5] 84.1% | differential viability (reversal) ([6]; H69AR cells + 2 uM doxorubicin) 4.36% | inhibition [7] -3.07% | inhibition [8] 0% | growth inhibition [9] -6.23% | growth inhibition [10] 7.21% | viability increase [11] -5.3% | viability [12] 67.8% | viability [13] 70.1% | inhibition [14] -0.495% | RAM network inhibition [15] 1.71%
81%: viability [1]
79.8%: viability [6, 16]
84.1%: viability [6, 17]

O=C1c2ccccc2C(Nc2ccc(F)cc2F)N1CCN1CCOCC1 (stereo not drawn)
81.9%: viability [6, 16]
78.2%: viability [6, 17]
83%: viability [1]
inactive: Her2 level [2] 83% | viability [3] 83% | viability [4] 87.8% | viability [5] 78.2% | differential viability (reversal) ([6]; H69AR cells + 2 uM doxorubicin) -3.69% | inhibition [7] -5.73% | inhibition [8] 3.17% | growth inhibition [9] 0.235% | growth inhibition [10] -1.68% | viability increase [11] -1.58% | viability [12] 98.8% | viability [13] 104% | inhibition [14] 1.3% | RAM network inhibition [15] 0.93%

COc1cccc(-c2cc(C(=O)N3CCCCCC3)no2)c1
77.7%: viability [6, 16]
85.9%: viability [6, 17]
98.5%: viability [1]
inactive: Her2 level [2] 94% | viability [3] 98.5% | viability [4] 77.4% | viability [5] 85.9% | differential viability (reversal) ([6]; H69AR cells + 2 uM doxorubicin) 8.21% | inhibition [7] -5.2% | inhibition [8] 2.83% | growth inhibition [9] -12.5% | growth inhibition [10] -18.2% | viability increase [11] -0.05% | viability [12] 96.6% | viability [13] 90.9% | inhibition [14] 0.305% | RAM network inhibition [15] 0.68%

O=S(=O)(c1ccc(F)cc1)N1CCC(N2CCCC2)CC1
inactive: Her2 level [2] 96% | viability [3] 104% | viability [4] 89% | viability [5] 91.2% | differential viability (reversal) ([6]; H69AR cells + 2 uM doxorubicin) 10.3% | inhibition [7] -4.4% | inhibition [8] 3.67% | growth inhibition [9] -0.015% | growth inhibition [10] -5.88% | viability increase [11] -2.89% | viability [12] 96.2% | viability [13] 95.9% | inhibition [14] 1.23% | RAM network inhibition [15] 0.93%
104%: viability [1]
80.9%: viability [6, 16]
91.2%: viability [6, 17]

CCCC(=O)Nc1nc2ccc(S(N)(=O)=O)cc2s1
71.4%: viability [6, 16]
88%: viability [1]
inactive: Her2 level [2] 98% | viability [3] 88% | viability [4] 90% | viability [5] 106% | differential viability (reversal) ([6]; H69AR cells + 2 uM doxorubicin) 34.3% | inhibition [7] -3.33% | inhibition [8] 6.33% | growth inhibition [9] -4% | growth inhibition [10] -0.595% | viability increase [11] -1.78% | viability [12] 99.4% | viability [13] 90.5% | inhibition [14] 0.465% | RAM network inhibition [15] -0.2%
106%: viability [6, 17]

Cc1cccc(Cn2c(SCC(=O)Nc3ccccc3)nc3c2c(=O)[nH]c(=O)n3C)c1
inactive: Her2 level [2] 97% | viability [3] 81.5% | viability [4] 93.9% | viability [5] 81.8% | differential viability (reversal) ([6]; H69AR cells + 2 uM doxorubicin) -0.02% | inhibition [7] -1.33% | inhibition [8] 0% | growth inhibition [9] -12.4% | growth inhibition [10] -8.03% | viability increase [11] -1.01% | viability [12] 91% | viability [13] 71% | inhibition [14] 1.79% | RAM network inhibition [15] 5.01%
81.8%: viability [6, 16] | viability [6, 17]
81.5%: viability [1]

O=C(OCN1C(=O)c2ccccc2C1=O)C1CCCCC1
87.6%: viability [6, 17]
100%: viability [6, 16]
82%: viability [1]
inactive: Her2 level [2] 97.5% | viability [3] 82% | viability [4] 87.3% | viability [5] 87.6% | differential viability (reversal) ([6]; H69AR cells + 2 uM doxorubicin) -12.9% | inhibition [7] 3.08% | inhibition [8] -7.17% | growth inhibition [9] 0.93% | growth inhibition [10] -9.12% | viability increase [11] -2.19% | viability [12] 90.2% | viability [13] 91% | inhibition [14] 1.03% | RAM network inhibition [15] 0.77%

O=C(Cn1nc(Cc2ccncc2)c2ccccc2c1=O)N1CCN(C(=O)c2ccco2)CC1
86%: viability [6, 17]
94.2%: viability [6, 16]
98.5%: viability [1]
inactive: Her2 level [2] 110% | viability [3] 98.5% | viability [4] 85.6% | viability [5] 86% | differential viability (reversal) ([6]; H69AR cells + 2 uM doxorubicin) -8.19% | inhibition [7] -4.93% | inhibition [8] -4.5% | growth inhibition [9] -0.345% | growth inhibition [10] 9.88% | viability increase [11] -1.96% | viability [12] 106% | viability [13] 107% | inhibition [14] 1.01% | RAM network inhibition [15] 5.75%
